Bioassay records deposited in PubChem by National Center for Advancing Translational Sciences (NCATS).
TDP43 rescue: rescues yeast growth from TDP-43 toxicity. hit rate 1.8% among 410,000. AID 652104. Potency, µM (series often up to 46.1 µM), usual class: activators. TDP-43 expressing yeast growth rescue, BacTiter-Glo, 24 h; also: nearly all actives have a fitted effect of over 50% in size
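Readout is BacTiter-Glo luminescence of cell growth, so inhibitors register as activators. TDP-43-expressing yeast at OD600=0.02 in galactose medium, after raffinose pregrowth to mid-log, were incubated with compound for 24 hr at 30 deg C.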
ERG-DNA inh: inhibitors of human ERG Ets domain-DNA interaction; P11308; fluorescence polarization, His-ERG Ets domain / labelled DNA; Potency, µM (titrated, usually from 76.9 µM), hits mostly inhibitors; hit rate 0.028% among 370,000; AID 624246; active = well fitted inhibition curve with a large enough effect in the polarisation, with a control signal flat; inconclusive = small, poorly fitted or top-dose-only effect, or effect the other way, or a change in a side signal; inactive = no such curve, though single readings can be large or run the other way; the % refers to the polarisation;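 also: polarization taken with two DNA probes labelled with fluorescein and Texas red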
Target sequence (P11308 whole entry, looked up, the tested form may be a part): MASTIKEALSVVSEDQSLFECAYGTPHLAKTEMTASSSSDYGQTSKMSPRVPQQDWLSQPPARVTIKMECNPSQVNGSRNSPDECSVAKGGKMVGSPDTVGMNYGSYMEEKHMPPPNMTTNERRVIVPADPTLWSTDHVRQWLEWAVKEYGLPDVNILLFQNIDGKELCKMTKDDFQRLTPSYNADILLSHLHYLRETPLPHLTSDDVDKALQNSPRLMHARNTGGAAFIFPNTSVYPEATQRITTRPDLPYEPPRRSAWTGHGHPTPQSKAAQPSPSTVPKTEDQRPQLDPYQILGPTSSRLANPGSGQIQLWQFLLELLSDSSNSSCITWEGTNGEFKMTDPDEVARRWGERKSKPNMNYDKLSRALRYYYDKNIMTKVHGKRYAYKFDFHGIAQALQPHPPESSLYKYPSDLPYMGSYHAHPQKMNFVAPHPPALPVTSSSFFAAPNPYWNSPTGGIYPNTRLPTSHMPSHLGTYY
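His-tagged ERG Ets domain (1 uM in the protein solution; 300mM KCl, 50mM Tris-HCl, 1mM EDTA, 1mM DTT, pH 7.5) received compound, then a probe mix of 5 nM fluorescein-DNA and 100nM Texas-615-DNA. Fluorescence polarization was read for both dyes.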
FUS yeast rescue: suppressors of FUS proteinopathy in yeast; S. cerevisiae FUS-expressing, growth rescue, OD600, 24 h; Potency, µM (titrated, usually from 76.6 µM), actives largely listed as activators; hit rate 0.24% among 390,000; AID 1347120; also: nearly all actives have a fitted effect of over 55% in size
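Restored growth of FUS-toxic S. cerevisiae, read as 600 nm absorbance after 24 h at 30C in galactose medium (starting OD 0.005). Controls CP55940 and DMSO.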
Mito fusion yeast: mitochondrial division inhibition or fusion activation | Potency, µM (doses to about 46.1 µM), hits mostly activators | AID 485298 | S. cerevisiae fusion-defective mutant growth rescue, CellTiterGlo 48 h | hit rate 0.23% among 320,000; also: nearly all actives have a fitted effect of over 45% in size
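Growth-rescue viability read-out: after 48 h at the non-permissive 37C in glycerol/ethanol YPEG, yeast mitochondrial fusion mutants are measured by CellTiterGlo luminescence; compounds (23 nl pinned per well) restoring growth score as division inhibitors or fusion activators.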
Abeta rescue: compounds reversing amyloid beta toxicity in yeast; yeast expressing A-beta42, growth rescue, OD600, 48 h; response scale: 0% DMSO, 100% iron-clioquinol control; Potency, µM (top dose mostly 46.1 µM), hits mostly activators; hit rate 0.063% among 410,000; AID 1347071; also: nearly all actives have a fitted effect of over 55% in size
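Yeast A-beta toxicity model in growth medium with pinned compounds, 48 h at 30 C; growth read as absorbance at 600 nm. Normalized to FeCl3/clioquinol equimolar mix (positive) and DMSO (negative).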
aSyn yeast inh: rescues yeast growth from alpha-synuclein toxicity. Yeast expressing alpha-synuclein, growth rescue, BacTiter-Glo, 24 h. Potency, µM (series often up to 46.1 µM), actives largely listed as activators. hit rate 0.14% among 370,000; also: nearly all actives have a fitted effect of over 65% in size
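Readout is rescue of growth in alpha-synuclein-expressing yeast, so inhibitors of toxicity appear as activators. Growth after 24 hr at 30 deg C in galactose medium is quantified by luminescence.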
Hits are given with their value; [ ] = dose if it differs, or a comment. Only some compounds are listed: those with a hit (about 2.2% of all), similar ones and a draw of the others. Unless noted, calls follow the shape of the dose curve; as a rule, active = well fitted curve in the direction sought with a large enough effect; inconclusive = small, poorly fitted or top-dose-only effect, or another doubt; inactive = no such curve, though single readings can be large; an effect the other way counts as inactive or inconclusive.

For CN1/C(=C/C(=S)NC(=O)C2(C)CC2(Cl)Cl)C(C)(C)c2ccccc21 (configuration not stated) the results were TDP43 rescue inactive[1.82 µM], ERG-DNA inh inactive, FUS yeast rescue inconclusive, Mito fusion yeast inactive, Abeta rescue 10µM and aSyn yeast inh inactive.
Screening O=CNc1cc(-c2cccc(F)c2)cn2c(-c3ccc(F)cc3)cnc12 returned TDP43 rescue 17.8µM, FUS yeast rescue inactive, Abeta rescue inactive and aSyn yeast inh inactive.
For O=C(Nc1cccc(O)c1)c1ccc([N+](=O)[O-])cc1Cl the results were TDP43 rescue inactive, ERG-DNA inh inactive, FUS yeast rescue inactive, Mito fusion yeast inactive, Abeta rescue inactive and aSyn yeast inh inactive.
For C=CCNc1nc(-c2ccc(Cl)cc2)cs1 the results were TDP43 rescue 11µM, ERG-DNA inh inactive, FUS yeast rescue inactive, Mito fusion yeast inactive, Abeta rescue inactive and aSyn yeast inh inactive.
`O=C(CCNS(=O)(=O)c1ccc(Br)s1)N1CCN(c2ccccc2)CC1` gave TDP43 rescue 17.8µM, ERG-DNA inh inactive, FUS yeast rescue inactive, Mito fusion yeast inactive, Abeta rescue inactive and aSyn yeast inh inconclusive.
For CCCCN(CCCC)C1=C(C(=O)c2ccccc2)N(C)S(=O)(=O)c2ccccc21 the results were TDP43 rescue inactive, ERG-DNA inh inactive, FUS yeast rescue inactive, Abeta rescue inactive and aSyn yeast inh 15.8µM.
C/C=C/C1=CC(=O)C[C@H](c2ccc(Cl)cc2)C1 was read as TDP43 rescue 13µM, ERG-DNA inh inactive, FUS yeast rescue inactive, Mito fusion yeast inactive, Abeta rescue inactive and aSyn yeast inh inactive.
Cc1nn(CCCC(=O)Nc2cccc(F)c2)c(=O)c2c1sc1ccccc12 was read as TDP43 rescue inconclusive, ERG-DNA inh inactive, FUS yeast rescue inactive and Abeta rescue inactive.
CCOC(=O)c1cc(OC(=O)c2ccc(OC)cc2)n(-c2ccccc2)n1 was read as TDP43 rescue 18µM, ERG-DNA inh inactive, FUS yeast rescue inactive, Abeta rescue inactive and aSyn yeast inh inactive.
Screening COc1cccc(-c2cc(C(=O)Nc3ccc(OC)cc3OC)no2)c1 returned TDP43 rescue inactive, ERG-DNA inh inactive, FUS yeast rescue inactive and Abeta rescue inactive.
For COc1ccc(S(=O)(=O)Oc2ccc3cccc(N)c3c2)cc1 the results were TDP43 rescue 16µM, ERG-DNA inh inactive, FUS yeast rescue inactive, Abeta rescue inconclusive and aSyn yeast inh inconclusive.
For O=C(/C=C/c1ccc2c(c1)OCCO2)c1ccccc1 the results were TDP43 rescue 16µM, ERG-DNA inh inactive, FUS yeast rescue inactive, Mito fusion yeast inactive, Abeta rescue inactive and aSyn yeast inh inactive.
`CCN(CC)CCCNC(=O)c1ccc2c(c1)NC(=O)C(CS(=O)(=O)Cc1ccc(F)cc1Cl)N2` (configuration not stated) gave TDP43 rescue inactive, ERG-DNA inh inactive, FUS yeast rescue 25.1µM and Abeta rescue inactive.
Screening COc1ccc(N2CCN(C(=O)c3cn(C)c(=O)c4c3c3ccccc3n4C)CC2)cc1 returned TDP43 rescue inactive, ERG-DNA inh inactive, FUS yeast rescue inactive, Mito fusion yeast inactive, Abeta rescue inactive and aSyn yeast inh inactive.
For CSc1ccccc1OCc1cc(C(=O)NCc2csc(C(C)C)n2)no1 the results were TDP43 rescue inconclusive, ERG-DNA inh inactive, FUS yeast rescue inactive, Mito fusion yeast inactive, Abeta rescue inactive and aSyn yeast inh inactive.
`C#CCOCCOCCOCCNc1nc(N2CCN(C(=O)CCCCCCCCCCNC(=O)[C@@H](CCSC)n3cc(CCO)nn3)CC2)nc(N2CCN(C(=O)CCCCCCCCCCNC(=O)[C@H](CO)n3cc(CCCCCN)nn3)CC2)n1` gave TDP43 rescue inactive, ERG-DNA inh inactive, FUS yeast rescue inconclusive, Mito fusion yeast inactive, Abeta rescue inactive and aSyn yeast inh inactive.
CC(C)c1nnc(NC(=O)c2nc(S(=O)(=O)Cc3ccccc3)ncc2Cl)s1 was read as TDP43 rescue 8.9µM, ERG-DNA inh inactive, FUS yeast rescue inactive, Mito fusion yeast inactive, Abeta rescue inactive and aSyn yeast inh inactive.
For O=C(CCCN1CCC(O)(c2ccc(Br)cc2)CC1)c1ccc(F)cc1 the results were TDP43 rescue inactive, ERG-DNA inh inactive, FUS yeast rescue inactive, Mito fusion yeast inactive, Abeta rescue inactive and aSyn yeast inh inactive.
C=Cc1ccc(CC2(C)C(=O)Nc3c(Cl)cccc32)cc1 (configuration not stated) was read as TDP43 rescue inactive, FUS yeast rescue inactive, Abeta rescue inactive and aSyn yeast inh 10µM.
`CCOC(=O)/C(=C\c1cccnc1)C(=O)c1cc(C(C)=O)c(Nc2ccccc2)s1` gave TDP43 rescue 3.2µM, ERG-DNA inh inactive, Mito fusion yeast inactive, Abeta rescue inactive and aSyn yeast inh inactive.
For CCOc1ccc(NC(=O)N2CCN(S(=O)(=O)c3ccc4c(ccn4C)c3)CC2)cc1 the results were TDP43 rescue inactive, ERG-DNA inh inactive, FUS yeast rescue 40µM, Abeta rescue inactive and aSyn yeast inh inactive.
For O=[N+]([O-])c1ccc2[nH]nc(-c3ccccc3)c2c1 the results were TDP43 rescue 5.62µM, ERG-DNA inh inactive, Mito fusion yeast inactive, Abeta rescue inactive and aSyn yeast inh inactive.
O=C(COc1ccccc1)NCc1ccc2c(c1)CCN2C(=O)c1ccccc1 was read as TDP43 rescue inactive, ERG-DNA inh inactive, FUS yeast rescue inactive and Abeta rescue inactive.
`COc1ccccc1CNC(=O)C(=O)NCC(c1cccnc1)N1CCN(c2ccccc2)CC1` (configuration not stated) gave TDP43 rescue inactive, ERG-DNA inh inactive, FUS yeast rescue inactive and Abeta rescue inactive.
CCCSc1ncc(Cl)c(C(=O)N2CCN(c3cccc(Cl)c3)CC2)n1 was read as TDP43 rescue inconclusive, ERG-DNA inh inactive, FUS yeast rescue inactive and Abeta rescue inactive.
For CCc1nc2c(OCc3ccc(Cl)cc3Cl)cccn2c1N(C)C(=O)c1ccccc1F the results were TDP43 rescue 18µM, FUS yeast rescue inconclusive, Abeta rescue inactive and aSyn yeast inh inactive.
CC1(Cc2cccc(C#N)c2)C(=O)Nc2c(Cl)cccc21 (configuration not stated) was read as TDP43 rescue inconclusive, FUS yeast rescue inactive, Abeta rescue inactive and aSyn yeast inh 18µM.
